Here are results for 23 compounds from PubChem BioAssay (NCATS).

A number with no mark means an inactive call. Results filed as inconclusive are left out. Active and inactive are the calls of the source. Unless noted, calls follow the shape of the dose curve; as a rule, active = well fitted curve in the direction sought with a large enough effect; inconclusive = small, poorly fitted or top-dose-only effect, or another doubt; inactive = no such curve, though single readings can be large; an effect the other way counts as inactive or inconclusive.

Test [1] addresses Glucocorticoid receptor (Homo sapiens) (UniProt P04150). Kind of test: GR-GFP Redistribution (AID 450;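 active = compounds whose dose series gives a full or clear partial fitted curve of increased nuclear translocation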; also: potency is read from the fitted curve at half-maximal effect).
For test [2] the target is unchanged. Description: GR-EFC Redistribution (AID 451; calls by dose curve; also: potency is read from the fitted curve at half-maximal effect). The following applies: CHO-K1 GR-EFC translocation, beta-gal luminescence, 2 h. The essentials: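 CHO-K1 cells stably expressing nuclear-localized β-gal enzyme acceptor and GR fused C-terminally to the enzyme donor fragment; ligand-driven nuclear translocation restores β-gal by complementation. Compounds titrated up to 46 uM final, 2 h at 37 °C; luminescence read.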

The target of test [3] is Mitogen-activated protein kinase 10 (Mus musculus) (UniProt Q61831). Kind of test: JNK3 AlphaScreen Assay (AID 530; active = well fitted curve in either direction with a large enough effect, not every such curve was filed as active;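 also: kinase came from lysate of stimulated human HepG2 cells; signal reports phosphorylation of biotinylated GST-cJun 1-79 at Ser73 with 10 µM ATP; series mostly up to about 57 µM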). The gist of the method:
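Biotinylated GST-cJun(1-79) served as substrate for JNK3 in HepG2 lysates stimulated with IL-1beta and TNF-alpha. ATP was 10 uM final, pH 7.6. Ser73 phosphorylation was quantified by AlphaScreen (680 nm excitation).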
In general terms: In Alpha technology, singlet oxygen from a donor bead excites a nearby acceptor bead.

Test [4] deals with 3',5'-cyclic-AMP phosphodiesterase 4B (Homo sapiens) (UniProt Q07343). Description: qHTS Assay for Inhibitors of PDE-IV (AID 607; active = well fitted activation curve with a large enough effect in the main read-out, with a control signal flat, not every such curve was filed as active). The gist of the method: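 Live HEK293 cells with a modified cyclic nucleotide-gated (CNG) channel report intracellular cAMP via membrane-potential dye fluorescence (ex 535/em 590 nm). Endogenous PDE-IV was targeted. Compounds were tested at up to 22.9 uM final; RO 20-1724 100 uM served as control.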

For test [5], the target named is Cytochrome P450 2C9 (Homo sapiens) (UniProt P11712). Kind of test: qHTS Assay for Inhibitors and Substrates of Cytochrome P450 2C9 (AID 883). Also: nearly all actives have a fitted effect of over 60% in size. Also: potency is read from the fitted curve at half-maximal effect. The essentials:
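CYP2C9 deoxyluciferin hydroxylation, 37C, 60 min with NADPH regeneration; 10nM enzyme, 100uM Luciferin-H (KM). Glo detection reagent stopped reaction; luminescence normalized to sulphaphenazole (57uM) full inhibition.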

Test [6] deals with Cytochrome P450 3A4 (Homo sapiens) (UniProt P08684). Kind of test: qHTS Assay for Inhibitors and Substrates of Cytochrome P450 3A4 (AID 884). Also: potency is read from the fitted curve at half-maximal effect; nearly all actives have a fitted effect of over 50% in size. The gist of the method:
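Luminescent readout of luciferin produced by CYP3A4 (20 nM) dealkylation of Luciferin-PPXE, 25 uM (its KM). NADPH-driven reaction ran 60 min at RT after 10 min compound preincubation; data scaled to 57 uM ketoconazole as 100% inhibition.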
A general note: Quantitative high-throughput screening tests each substance at several concentrations.

Test [7] shares this target. Description: qHTS Assay for Activators of Cytochrome P450 3A4 (AID 885). Also: nearly all actives have a fitted effect of over 65% in size. The gist of the method: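 Using 20nM recombinant human CYP3A4 in potassium phosphate (200mM), substrate Luciferin-PPXE at 25uM, luminescent luciferin detection followed a 60-min RT NADPH reaction; data scaled to 57 uM ketoconazole.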
The target of test [8] is Cytochrome P450 2D6 (Homo sapiens) (UniProt P10635). Kind of test: qHTS Assay for Inhibitors and Substrates of Cytochrome P450 2D6 (AID 891). Also: nearly all actives have a fitted effect of over 60% in size. Also: potency is read from the fitted curve at half-maximal effect. The gist of the method:
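Luminescent read-out of luciferin formed by 5 nM human CYP2D6 demethylating 30 uM Luciferin-ME EGE (Km level) over 60 min at room temperature after NADPH regeneration addition. Data normalized to full inhibition by 1.43 uM quinidine.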

Test [9] addresses Cytochrome P450 2C19 (Homo sapiens) (UniProt P33261). Description: qHTS Assay for Inhibitors and Substrates of Cytochrome P450 2C19 (AID 899). Also: nearly all actives have a fitted effect of over 60% in size. Also: potency is read from the fitted curve at half-maximal effect. The essentials:
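In 50mM KPO4, the reaction held 5nM enzyme and KM-level (10uM) Luciferin-H EGE; it ran 60 min at 37C after NADPH regeneration and a 10 min compound preincubation. Luminescence values were scaled to 57uM ketoconazole as complete inhibition.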

Test [10] has as its target DNA dC->dU-editing enzyme APOBEC-3G (Homo sapiens) (UniProt Q9HC16). Description: qHTS for inhibitors of Vif-A3G interactions: Validation (AID 588379). The gist of the method: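 Yellow fluorescence (Ex 488, Em 500-530) of Vif-coexpressing HeLa A3G-eYFP cells, scanned by Acumen cytometer, reports blocked A3G degradation. Cells plated at 700/well overnight at 37 deg C before compound addition, then a further overnight compound incubation at 37 deg C.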

The target in test [11] is Tyrosyl-DNA phosphodiesterase 1 (Homo sapiens) (UniProt Q9NUW8). Kind of test: Confirmation Assay for Inhibitors of Tyrosyl-DNA Phosphodiesterase (TDP1) (AID 489007). Also: potency is read from the fitted curve at half-maximal effect; nearly all actives have a fitted effect of over 40% in size. The following applies: recombinant human TDP1 enzymatic activity, dose-response. The essentials: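 Loss of AlphaScreen signal reports Tdp1 cleavage of a dual-labelled DNA substrate. Conditions: 1 nM E. coli-derived enzyme, 15 nM substrate, 15 min compound preincubation, 5 min reaction, 10 min bead incubation, all at room temperature.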
Sequence of Tyrosyl-DNA phosphodiesterase 1 (Homo sapiens) (Q9NUW8 whole entry, looked up): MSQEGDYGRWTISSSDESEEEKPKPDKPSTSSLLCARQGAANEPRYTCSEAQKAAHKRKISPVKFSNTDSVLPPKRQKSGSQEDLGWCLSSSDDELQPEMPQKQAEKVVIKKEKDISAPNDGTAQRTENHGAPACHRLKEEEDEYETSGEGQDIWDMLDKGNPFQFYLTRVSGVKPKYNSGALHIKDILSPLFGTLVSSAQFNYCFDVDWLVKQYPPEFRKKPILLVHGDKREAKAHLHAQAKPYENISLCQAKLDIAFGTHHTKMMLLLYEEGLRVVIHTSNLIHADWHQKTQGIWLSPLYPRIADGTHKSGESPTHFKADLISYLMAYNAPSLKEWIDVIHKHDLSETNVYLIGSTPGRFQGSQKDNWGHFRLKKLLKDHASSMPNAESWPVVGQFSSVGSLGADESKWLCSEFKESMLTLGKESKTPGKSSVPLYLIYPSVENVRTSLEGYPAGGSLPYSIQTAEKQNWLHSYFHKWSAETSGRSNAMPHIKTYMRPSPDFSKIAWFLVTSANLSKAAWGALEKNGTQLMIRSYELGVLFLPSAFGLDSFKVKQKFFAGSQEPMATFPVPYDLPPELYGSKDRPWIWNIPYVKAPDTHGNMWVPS

Sequence of Cytochrome P450 2C19 (Homo sapiens) (P33261 whole entry, looked up): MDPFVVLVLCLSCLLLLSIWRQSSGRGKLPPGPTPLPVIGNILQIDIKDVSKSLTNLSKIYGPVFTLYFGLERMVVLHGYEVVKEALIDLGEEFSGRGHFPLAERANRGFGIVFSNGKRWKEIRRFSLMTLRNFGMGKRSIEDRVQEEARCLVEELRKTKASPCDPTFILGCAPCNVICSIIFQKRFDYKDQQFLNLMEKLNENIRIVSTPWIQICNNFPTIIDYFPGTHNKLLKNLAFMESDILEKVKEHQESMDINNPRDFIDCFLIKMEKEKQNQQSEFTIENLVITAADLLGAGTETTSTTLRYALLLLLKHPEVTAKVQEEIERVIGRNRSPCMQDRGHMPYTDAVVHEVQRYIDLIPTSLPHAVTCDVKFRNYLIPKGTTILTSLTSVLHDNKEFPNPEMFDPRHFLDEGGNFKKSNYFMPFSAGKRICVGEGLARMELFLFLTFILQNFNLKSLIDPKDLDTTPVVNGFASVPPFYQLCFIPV
Sequence of 3',5'-cyclic-AMP phosphodiesterase 4B (Homo sapiens) (Q07343 whole entry, looked up): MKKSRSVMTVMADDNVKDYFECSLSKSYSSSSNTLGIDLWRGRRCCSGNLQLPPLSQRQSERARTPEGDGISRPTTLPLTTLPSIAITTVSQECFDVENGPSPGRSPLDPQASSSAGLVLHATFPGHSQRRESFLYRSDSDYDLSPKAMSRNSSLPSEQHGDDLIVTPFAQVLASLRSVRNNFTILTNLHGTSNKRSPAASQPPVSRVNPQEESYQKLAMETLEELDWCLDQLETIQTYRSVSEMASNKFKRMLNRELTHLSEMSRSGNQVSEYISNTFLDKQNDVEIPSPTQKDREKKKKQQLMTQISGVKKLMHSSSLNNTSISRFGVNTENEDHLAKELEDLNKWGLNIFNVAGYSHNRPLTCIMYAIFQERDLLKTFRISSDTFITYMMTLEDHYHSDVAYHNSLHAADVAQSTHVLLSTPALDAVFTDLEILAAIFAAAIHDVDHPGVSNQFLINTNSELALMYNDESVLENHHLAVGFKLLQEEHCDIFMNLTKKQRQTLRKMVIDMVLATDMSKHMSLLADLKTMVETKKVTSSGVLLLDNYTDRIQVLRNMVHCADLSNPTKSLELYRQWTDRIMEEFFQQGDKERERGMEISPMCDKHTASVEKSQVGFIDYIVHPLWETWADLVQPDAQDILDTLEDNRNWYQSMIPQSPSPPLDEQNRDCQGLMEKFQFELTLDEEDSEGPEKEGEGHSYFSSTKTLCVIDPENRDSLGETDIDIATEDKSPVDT
Sequence of Glucocorticoid receptor (Homo sapiens) (P04150 whole entry, looked up, the tested form may be a part): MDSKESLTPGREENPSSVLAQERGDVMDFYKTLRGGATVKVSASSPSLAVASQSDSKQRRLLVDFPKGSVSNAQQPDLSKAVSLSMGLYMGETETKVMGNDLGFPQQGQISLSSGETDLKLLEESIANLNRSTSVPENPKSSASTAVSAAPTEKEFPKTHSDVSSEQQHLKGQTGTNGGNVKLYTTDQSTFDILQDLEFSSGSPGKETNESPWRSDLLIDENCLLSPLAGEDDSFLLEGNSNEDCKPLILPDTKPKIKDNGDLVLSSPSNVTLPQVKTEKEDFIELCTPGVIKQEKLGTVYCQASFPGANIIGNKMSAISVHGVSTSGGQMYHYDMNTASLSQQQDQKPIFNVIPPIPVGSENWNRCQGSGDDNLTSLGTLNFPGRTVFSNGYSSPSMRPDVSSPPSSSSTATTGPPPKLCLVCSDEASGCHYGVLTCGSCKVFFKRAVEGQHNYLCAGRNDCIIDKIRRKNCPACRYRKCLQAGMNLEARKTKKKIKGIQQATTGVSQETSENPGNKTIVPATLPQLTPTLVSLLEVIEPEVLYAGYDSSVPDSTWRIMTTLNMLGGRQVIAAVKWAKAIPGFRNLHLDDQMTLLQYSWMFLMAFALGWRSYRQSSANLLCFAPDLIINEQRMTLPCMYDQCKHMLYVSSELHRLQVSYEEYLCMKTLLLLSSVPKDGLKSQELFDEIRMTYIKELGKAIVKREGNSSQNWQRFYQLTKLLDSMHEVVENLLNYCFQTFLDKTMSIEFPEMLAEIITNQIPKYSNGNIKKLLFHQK
Sequence of Cytochrome P450 2C9 (Homo sapiens) (P11712 whole entry, looked up): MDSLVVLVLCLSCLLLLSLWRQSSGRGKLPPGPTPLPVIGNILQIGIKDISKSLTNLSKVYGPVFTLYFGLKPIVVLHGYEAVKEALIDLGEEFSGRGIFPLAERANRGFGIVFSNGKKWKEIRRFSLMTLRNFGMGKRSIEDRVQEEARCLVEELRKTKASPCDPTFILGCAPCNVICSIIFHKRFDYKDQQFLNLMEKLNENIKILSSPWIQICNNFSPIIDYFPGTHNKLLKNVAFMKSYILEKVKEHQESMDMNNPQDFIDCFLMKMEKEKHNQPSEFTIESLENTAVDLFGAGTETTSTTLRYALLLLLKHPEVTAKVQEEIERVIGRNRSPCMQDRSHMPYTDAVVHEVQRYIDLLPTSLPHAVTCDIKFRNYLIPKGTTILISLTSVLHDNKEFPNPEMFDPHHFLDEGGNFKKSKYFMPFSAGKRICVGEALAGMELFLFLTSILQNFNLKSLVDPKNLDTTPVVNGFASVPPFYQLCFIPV
Sequence of Cytochrome P450 2D6 (Homo sapiens) (P10635 whole entry, looked up): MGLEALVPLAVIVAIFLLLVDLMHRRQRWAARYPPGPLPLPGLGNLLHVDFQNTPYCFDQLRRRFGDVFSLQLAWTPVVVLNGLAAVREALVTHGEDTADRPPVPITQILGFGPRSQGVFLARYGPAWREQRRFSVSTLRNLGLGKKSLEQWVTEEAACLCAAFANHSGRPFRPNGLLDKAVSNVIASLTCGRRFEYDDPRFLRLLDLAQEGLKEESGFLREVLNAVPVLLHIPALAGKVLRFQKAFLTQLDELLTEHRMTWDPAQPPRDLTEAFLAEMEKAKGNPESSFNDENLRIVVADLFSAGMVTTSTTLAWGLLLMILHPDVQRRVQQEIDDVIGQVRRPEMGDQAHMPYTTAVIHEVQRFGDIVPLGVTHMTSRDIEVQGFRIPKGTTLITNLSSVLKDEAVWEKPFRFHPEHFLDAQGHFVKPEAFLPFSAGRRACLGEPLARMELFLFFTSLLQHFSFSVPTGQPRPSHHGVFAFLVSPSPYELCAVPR
Sequence of Cytochrome P450 3A4 (Homo sapiens) (P08684 whole entry, looked up): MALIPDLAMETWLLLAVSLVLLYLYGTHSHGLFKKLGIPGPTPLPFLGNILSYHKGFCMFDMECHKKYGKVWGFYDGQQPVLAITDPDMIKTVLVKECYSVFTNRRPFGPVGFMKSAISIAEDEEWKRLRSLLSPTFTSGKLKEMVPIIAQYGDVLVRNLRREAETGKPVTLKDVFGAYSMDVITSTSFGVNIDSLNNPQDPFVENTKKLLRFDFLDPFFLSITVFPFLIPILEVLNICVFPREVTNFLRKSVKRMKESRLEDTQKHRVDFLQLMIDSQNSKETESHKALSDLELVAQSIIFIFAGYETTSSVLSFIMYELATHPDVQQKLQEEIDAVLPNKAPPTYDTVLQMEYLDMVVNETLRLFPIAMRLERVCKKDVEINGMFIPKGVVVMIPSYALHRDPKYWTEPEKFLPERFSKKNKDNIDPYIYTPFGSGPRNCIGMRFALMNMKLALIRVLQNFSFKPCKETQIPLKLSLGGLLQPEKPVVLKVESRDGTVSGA
Sequence of DNA dC->dU-editing enzyme APOBEC-3G (Homo sapiens) (Q9HC16 whole entry, looked up): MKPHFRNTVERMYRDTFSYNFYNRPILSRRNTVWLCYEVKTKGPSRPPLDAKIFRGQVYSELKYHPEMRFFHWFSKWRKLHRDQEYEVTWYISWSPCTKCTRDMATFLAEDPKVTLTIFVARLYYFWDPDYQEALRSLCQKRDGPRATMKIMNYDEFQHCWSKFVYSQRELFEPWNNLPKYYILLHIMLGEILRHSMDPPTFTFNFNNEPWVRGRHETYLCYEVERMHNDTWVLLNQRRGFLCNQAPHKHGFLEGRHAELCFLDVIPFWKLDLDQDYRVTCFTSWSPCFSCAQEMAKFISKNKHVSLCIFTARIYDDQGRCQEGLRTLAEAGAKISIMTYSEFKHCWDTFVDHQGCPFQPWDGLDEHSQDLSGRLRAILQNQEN

As for `O=C1C[C@H](c2ccccc2)Oc2cc(O)cc(O)c21`, the Potency in test [1] was greater than 46 µM; in test [2], greater than 46 µM; in [5], 12.6 µM (active); in test [6], 12.6 µM (active); in [8], 20 µM (active); in test [9], 0.631 µM (active). The Potency entry in test [3], in test [4] and in test [7] was “inactive” in each case. The result in test [10] was inactive.

For the compound `CN[C@@H]1[C@H](O)[C@H](NC)[C@@H]2O[C@]3(O)C(=O)C[C@@H](C)O[C@H]3O[C@@H]2[C@H]1O`, in test [1], the Potency is greater than 46 µM. For the same compound, the Potency entry in test [3] and in test [4] was “inactive” in each case.

For the compound `CC(C)C[C@@H](CC(=O)N[C@H](CC(=O)N[C@@H]1CCCC[C@H]1C(=O)N[C@H](CC(=O)N[C@@H](CCC(=O)O)CC(=O)O)Cc1ccccc1)C(C)C)NC(=O)[C@@H]1CCCC[C@H]1N`, the Potency in [2] is greater than 46 µM. Also, the Potency entry in [3], in [4], in test [8] and in test [9] was “inactive” throughout.

Turning to `CCN(CC)Cc1c(O)c(Cl)cc2c(C)cc(=O)oc12`, the Potency in [11] is 14.1 µM (active).

With `Cc1ccc(C(=O)O)cc1-c1ccc(/C=C2/NC(=O)N(c3ccccc3)C2=O)o1`, the Potency in test [11] was 7.08 µM (active).

As to `O=C(O)c1cccc(-n2cccc2/C=C2/NC(=O)N(Cc3ccccc3F)C2=O)c1`, the Potency in [11] was 8.91 µM (active).

With `Cc1ccc(S(=O)(=O)N2CCCN(c3nc4cc(C)ccc4cc3C#N)CC2)cc1`, in test [11], the Potency is 39.8 µM (active).

Consider `Cc1c(C(=O)O)sc2nc3n(c(=O)c12)CCC3`, for which the Potency in test [11] is 6.31 µM (active).

For the compound `O=C(O)c1cccc(-n2cccc2/C=C2\SC(=O)N(Cc3ccccc3F)C2=O)c1`, in test [11], the Potency is 11.2 µM (active).

Turning to `Cc1cc(N2C(=O)C3C4C=CC(C4)C3C2=O)ccc1NC(=O)c1cccs1` (centres undefined), the Potency in [11] is 70.8 µM (active).

For the compound `CC(C)C[C@@H](CC(=O)N[C@@H](CCCN)CC(=O)N[C@@H]1CCCC[C@H]1C(=O)N[C@H](CC(=O)N[C@@H](CCC(=O)O)CC(=O)O)CC(C)C)NC(=O)[C@@H]1CNCC[C@H]1N`, in test [2], the Potency was greater than 46 µM. In addition, the Potency result in test [3], in test [4], in test [8] and in test [9] was “inactive” throughout.

With `CC(C)C[C@@H](CC(=O)N[C@@H](CCC(=O)O)CC(=O)O)NC(=O)[C@@H]1CCCC[C@H]1NC(=O)C[C@@H](NC(=O)C[C@H](Cc1ccccc1)NC(=O)[C@@H]1CNCC[C@H]1N)C(C)C`, the Potency in test [2] is greater than 46 µM. Also, the Potency result in [3], in test [5], in test [8] and in test [9] was “inactive” in each case.

As to `NCCC[C@@H](CC(=O)N[C@@H]1CCNC[C@H]1C(=O)N[C@H](CC(=O)N[C@@H](CCC(=O)O)CC(=O)O)Cc1c[nH]c2ccccc12)NC(=O)C[C@H](Cc1ccccc1)NC(=O)[C@@H]1CCCC[C@H]1N`, the Potency in [2] was greater than 46 µM. Further, the Potency entry in [4], in [5], in [8] and in test [9] was “inactive” each time.

As to `Cc1ccc(CSc2nnc(SCC(=O)N/N=C/c3c[nH]c4ccccc34)s2)cc1`, in test [11], the Potency is 5.62 µM (active).

With `NCCC[C@@H](CC(=O)N[C@@H]1CCCC[C@H]1C(=O)N[C@H](CC(=O)N[C@@H](CCC(=O)O)CC(=O)O)Cc1ccccc1)NC(=O)C[C@H](CO)NC(=O)[C@@H]1CCCC[C@H]1N`, the Potency in test [2] was greater than 46 µM. Also, the Potency result in test [4], in test [8] and in test [9] was “inactive” in each case.

As to `O=C(O)c1cccc(-n2cccc2/C=C2/NC(=O)N(c3ccc(Cl)cc3)C2=O)c1`, in test [11], the Potency is 1.62 µM (active).

On to `CC(C)C[C@@H](CC(=O)N[C@@H](CCCN)CC(=O)N[C@@H]1CCNC[C@H]1C(=O)N[C@H](CC(=O)N[C@@H](CCC(=O)O)CC(=O)O)Cc1ccccc1)NC(=O)[C@@H]1CCCC[C@H]1N`, for which the Potency in test [2] is greater than 46 µM. Moreover, the Potency result in test [4], in test [5] and in test [9] was “inactive” throughout.

For the compound `CC(C)C[C@@H](CC(=O)N[C@H](CC(=O)N[C@@H]1CCCC[C@H]1C(=O)N[C@H](CC(=O)N[C@@H](CCC(=O)O)CC(=O)O)Cc1ccccc1)C(C)C)NC(=O)[C@@H]1CNCC[C@H]1N`, the Potency in test [2] was greater than 46 µM. Also, the Potency result in test [4], in [8] and in test [9] was “inactive” in each case.

Regarding `CC1=CCC(C(=O)O)C(C(=O)Nc2ccc(-c3nc4ccc(C)cc4s3)cc2)C1` (centres undefined), the Potency in [11] is 31.6 µM (active).

With `CC(C)C[C@@H](CC(=O)N[C@@H](CCCN)CC(=O)N[C@@H]1CCNC[C@H]1C(=O)N[C@H](CC(=O)N[C@@H](CCC(=O)O)CC(=O)O)Cc1ccccc1)NC(=O)[C@@H]1CNCC[C@H]1N`, the Potency in test [2] was greater than 46 µM. Besides, the Potency result in [3], in test [4], in test [5], in [8] and in [9] was “inactive” each time.

On to `CC(C)C[C@@H](CC(=O)N[C@@H](CCCN)CC(=O)N[C@@H]1CCNC[C@H]1C(=O)N[C@H](CC(=O)N[C@@H](CCC(=O)O)CC(=O)O)CC(C)C)NC(=O)[C@@H]1CNCC[C@H]1N`, for which, in [2], the Potency was greater than 46 µM. Further, the Potency entry in test [3], in test [4] and in test [8] was “inactive” throughout.

Regarding `CCOc1ccc(N=Cc2c(C)[nH]n(-c3nc4ccccc4[nH]3)c2=O)cc1`, the Potency in test [11] was 31.6 µM (active).

As for `NCCC[C@@H](CC(=O)N[C@@H]1CCNC[C@H]1C(=O)N[C@H](CC(=O)N[C@@H](CCC(=O)O)CC(=O)O)Cc1ccccc1)NC(=O)C[C@H](CO)NC(=O)[C@@H]1CNCC[C@H]1N`, the Potency in test [2] is greater than 46 µM. Besides, the Potency entry in test [4] and in test [8] was “inactive” in each case.
